Source: PubChem BioAssay (NCI)
This is part of a sample that, as a whole, favours compounds with a hit. Of some 79,000 tested, about 15% had one in any assay. Values without a mark were called inactive. Calls of active or inactive are those of the source. No stated cut-off is given here; in the data, active means growth inhibition above about 70%; inactive means the rest.

How the values were obtained:
[1] = NCI Yeast Anticancer Drug Screen. Data for the rad52 strain (AID 147);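 further: 0% = growth of vehicle-treated control cultures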; conditions: S. cerevisiae rad52 mutant growth inhibition, hits give high values
Method in brief: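 Measured: yeast growth inhibition. System: strain with a defined DNA damage repair alteration. Reference: vehicle-treated control cultures.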

[2] = NCI Yeast Anticancer Drug Screen. Data for the wt1 strain (AID 149);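 further: 0% = growth of vehicle-treated wt1 cultures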; conditions: S. cerevisiae wt1 strain (SPY 50644) growth inhibition, hits give high values
Method in brief: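 Vehicle-normalised growth inhibition; strain wt1; compound exposure.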

[3] = NCI Yeast Anticancer Drug Screen. Data for the rad50EPP+ strain (AID 151);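 further: 0% = growth of vehicle-treated control cultures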; conditions: S. cerevisiae rad50 mutant strain, hits give high values
Method in brief: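 One strain with a rad50 alteration (rad50EPP+) was compound-treated, its growth then compared to that of vehicle controls.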

[4] = NCI Yeast Anticancer Drug Screen. Data for the mgt1 strain (AID 153); conditions: S. cerevisiae mgt1 mutant growth inhibition, hits give high values
Method in brief: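 After exposure of the mgt1 yeast mutant to compound, growth was measured and reported as inhibition compared with vehicle controls.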

[5] = NCI Yeast Anticancer Drug Screen. Data for the rad50 strain (AID 155);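 further: 0% = growth of vehicle-only cultures of the same strain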; conditions: S. cerevisiae rad50 strain growth inhibition, hits give high values
Method in brief: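 A DNA repair-deficient yeast mutant serves as the test organism; compound-induced growth inhibition is calculated against vehicle-treated cells.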

[6] = NCI Yeast Anticancer Drug Screen. Data for the mec2-1 strain (AID 157); conditions: S. cerevisiae mec2-1 strain, hits give high values
Method in brief: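 Test agents were screened against the mec2-1 yeast strain, with defined DNA repair or cell cycle alteration. Growth was scored as inhibition against vehicle-only controls.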

[7] = NCI Yeast Anticancer Drug Screen. Data for the rad14 strain (AID 159);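 further: 0% = growth of vehicle-treated control cultures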; conditions: S. cerevisiae rad14 strain growth inhibition, hits give high values
Method in brief: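 Vehicle-treated cultures served as the baseline for growth inhibition of a DNA repair-mutant yeast strain exposed to each compound.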

[8] = NCI Yeast Anticancer Drug Screen. Data for the sgs1 mgt1 strain (AID 161);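 further: 0% = growth of cultures given vehicle only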; conditions: S. cerevisiae sgs1 mgt1 strain, hits give high values
Method in brief: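 Mutant yeast exposed to compound; growth scored against vehicle-only wells.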

[9] = NCI Yeast Anticancer Drug Screen. Data for the CLN2oe strain (AID 163);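 further: 0% = growth of vehicle-only control cultures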; conditions: S. cerevisiae CLN2oe strain, hits give high values
Method in brief: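 Here, growth inhibition in a cell-cycle-altered yeast strain after compound exposure was quantified against vehicle control growth.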

[10] = NCI Yeast Anticancer Drug Screen. Data for the cln2 rad14 strain (AID 165);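 further: 0% = growth equal to vehicle treated cultures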; conditions: S. cerevisiae cln2 rad14 strain, hits give high values
Method in brief: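 Growth of compound-exposed yeast (cln2 rad14 genotype) measured and expressed as inhibition relative to vehicle.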

[11] = NCI Yeast Anticancer Drug Screen. Data for the bub3 strain (AID 167); conditions: S. cerevisiae bub3 mutant strain, hits give high values
Method in brief: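 Inhibition values come from growth of compound-treated mutant yeast normalised to vehicle-treated controls.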

[12] = NCI Yeast Anticancer Drug Screen. Data for the wt2 strain (AID 169);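 further: 0% = growth of vehicle-treated yeast cultures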; conditions: S. cerevisiae wt2 strain growth inhibition, hits give high values
Method in brief: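 Genetically defined yeast strains from a DNA-repair/cell-cycle panel were used. Compound-exposed yeast growth was measured, and the inhibition was calculated relative to vehicle treatment.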

[13] = NCI Yeast Anticancer Drug Screen. Data for the sgs1 strain (AID 173);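 further: 0% = growth of vehicle-only control cultures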; conditions: S. cerevisiae sgs1 mutant, hits give high values
Method in brief: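 Relative growth inhibition, referenced to vehicle, was determined in a yeast strain with a defined alteration affecting DNA damage repair or cell cycle control after compound exposure.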

[14] = NCI Yeast Anticancer Drug Screen. Data for the mlh1 rad18 strain (AID 175); conditions: S. cerevisiae mlh1 rad18 strain growth inhibition, hits give high values
Method in brief: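 In this whole-cell yeast screen, a strain with altered DNA damage repair is challenged with compound, and its growth is measured against matched vehicle-treated controls.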

[15] = NCI Yeast Anticancer Drug Screen. Data for the mlh1 strain (AID 171);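 further: 0% = growth of vehicle-treated control cultures of the same strain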; conditions: S. cerevisiae mlh1 strain growth inhibition, hits give high values
Method in brief: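 Here the genetically defined yeast mutant is grown with each compound, and the extent to which its growth falls below that of vehicle-exposed cells is reported.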

[16] = NCI Yeast Anticancer Drug Screen. Data for the rad18 strain (AID 177); conditions: S. cerevisiae rad18 mutant growth inhibition, hits give high values
Method in brief: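 Screen uses a yeast strain with a defined lesion in DNA damage repair; compound effect is read as loss of growth compared to untreated vehicle cultures.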

[17] = at 5.0 µM (retest, dose inferred, filed as 0.5)
[18] = at 50.0 µM (retest, dose inferred, filed as 5.0)

SMILES: CC(=O)Nc1ccc2c(c1)Cc1cc(N=C3C=CC(=O)O3)ccc1-2
- growth inhibition ([1]; at 1.2 µM): 11%
- growth inhibition ([1]; at 3.7 µM): 27%
- growth inhibition ([1]; at 11.0 µM): 85% (active)
- growth inhibition ([1]; at 33.0 µM): 99% (active)
- growth inhibition ([1]; at 100.0 µM): 99% (active)
- growth inhibition ([2]; at 1.2 µM): 0%
- growth inhibition ([2]; at 3.7 µM): 14%
- growth inhibition ([2]; at 11.0 µM): 41%
- growth inhibition ([2]; at 33.0 µM): 99% (active)
- growth inhibition ([2]; at 100.0 µM): 99% (active)
- growth inhibition ([3]; at 1.2 µM): 37%
- growth inhibition ([3]; at 3.7 µM): 77% (active)
- growth inhibition ([3]; at 11.0 µM): 96% (active)
- growth inhibition ([3]; at 33.0 µM): 99% (active)
- growth inhibition ([3]; at 100.0 µM): 99% (active)
- growth inhibition ([4]; at 1.2 µM): 9%
- growth inhibition ([4]; at 3.7 µM): 19%
- growth inhibition ([4]; at 11.0 µM): 67%
- growth inhibition ([4]; at 33.0 µM): 99% (active)
- growth inhibition ([4]; at 100.0 µM): 99% (active)
- growth inhibition ([5]; at 1.2 µM): 9%
- growth inhibition ([5]; at 3.7 µM): 31%
- growth inhibition [5, 17]: 60%
- growth inhibition ([5]; at 11.0 µM): 81% (active)
- growth inhibition ([5]; at 33.0 µM): 99% (active)
- growth inhibition [5, 18]: 99% (active)
- growth inhibition ([5]; at 50.0 µM): 28.6%
- growth inhibition ([5]; at 100.0 µM): 99% (active)
- growth inhibition ([6]; at 1.2 µM): 19%
- growth inhibition ([6]; at 3.7 µM): 31%
- growth inhibition [6, 17]: 87% (active)
- growth inhibition ([6]; at 11.0 µM): 89% (active)
- growth inhibition ([6]; at 33.0 µM): 99% (active)
- growth inhibition [6, 18]: 99% (active)
- growth inhibition ([6]; at 50.0 µM): 15.8%
- growth inhibition ([6]; at 100.0 µM): 99% (active)
- growth inhibition ([7]; at 1.2 µM): 12%
- growth inhibition ([7]; at 3.7 µM): 27%
- growth inhibition ([7]; at 11.0 µM): 84% (active)
- growth inhibition ([7]; at 33.0 µM): 99% (active)
- growth inhibition ([7]; at 100.0 µM): 99% (active)
- growth inhibition [8, 17]: 54%
- growth inhibition [8, 18]: 99% (active)
- growth inhibition ([8]; at 50.0 µM): 49.1%
- growth inhibition ([9]; at 1.2 µM): 6%
- growth inhibition ([9]; at 3.7 µM): 16%
- growth inhibition ([9]; at 11.0 µM): 47%
- growth inhibition ([9]; at 33.0 µM): 99% (active)
- growth inhibition ([9]; at 100.0 µM): 99% (active)
- growth inhibition [10, 17]: 9%
- growth inhibition [10, 18]: 99% (active)
- growth inhibition ([10]; at 50.0 µM): 24.9%
- growth inhibition ([11]; at 1.2 µM): -1%
- growth inhibition ([11]; at 3.7 µM): 7%
- growth inhibition [11, 17]: 32%
- growth inhibition ([11]; at 11.0 µM): 72% (active)
- growth inhibition ([11]; at 33.0 µM): 99% (active)
- growth inhibition [11, 18]: 99% (active)
- growth inhibition ([11]; at 50.0 µM): 29.5%
- growth inhibition ([11]; at 100.0 µM): 98% (active)
- growth inhibition ([12]; at 1.2 µM): 0%
- growth inhibition ([12]; at 3.7 µM): 18%
- growth inhibition ([12]; at 11.0 µM): 93% (active)
- growth inhibition ([12]; at 33.0 µM): 99% (active)
- growth inhibition ([12]; at 100.0 µM): 95% (active)
- growth inhibition ([13]; at 1.2 µM): 14%
- growth inhibition ([13]; at 3.7 µM): 34%
- growth inhibition ([13]; at 11.0 µM): 92% (active)
- growth inhibition ([13]; at 33.0 µM): 99% (active)
- growth inhibition ([13]; at 100.0 µM): 99% (active)
- growth inhibition [14, 17]: 82% (active)
- growth inhibition [14, 18]: 99% (active)
- growth inhibition ([14]; at 50.0 µM): 0.7%

SMILES: N#CC(=Nc1ccccc1F)Nc1ccccc1F
- growth inhibition ([1]; at 1.2 µM): -3%
- growth inhibition ([1]; at 3.7 µM): -3%
- growth inhibition ([1]; at 11.0 µM): -2%
- growth inhibition ([1]; at 33.0 µM): 8%
- growth inhibition ([1]; at 100.0 µM): 9%
- growth inhibition ([2]; at 1.2 µM): -5%
- growth inhibition ([2]; at 3.7 µM): -3%
- growth inhibition ([2]; at 11.0 µM): -11%
- growth inhibition ([2]; at 33.0 µM): -10%
- growth inhibition ([2]; at 100.0 µM): -7%
- growth inhibition ([3]; at 1.2 µM): 6%
- growth inhibition ([3]; at 3.7 µM): 11%
- growth inhibition ([3]; at 11.0 µM): 21%
- growth inhibition ([3]; at 33.0 µM): 29%
- growth inhibition ([3]; at 100.0 µM): 20%
- growth inhibition ([4]; at 1.2 µM): -5%
- growth inhibition ([4]; at 3.7 µM): -4%
- growth inhibition ([4]; at 11.0 µM): -4%
- growth inhibition ([4]; at 33.0 µM): 2%
- growth inhibition ([4]; at 100.0 µM): -2%
- growth inhibition ([5]; at 1.2 µM): 0%
- growth inhibition ([5]; at 3.7 µM): 2%
- growth inhibition [5, 17]: -6%
- growth inhibition ([5]; at 11.0 µM): -1%
- growth inhibition ([5]; at 33.0 µM): 5%
- growth inhibition [5, 18]: -1%
- growth inhibition ([5]; at 50.0 µM): -2.35%
- growth inhibition ([5]; at 100.0 µM): 5%
- growth inhibition ([6]; at 1.2 µM): -4%
- growth inhibition ([6]; at 3.7 µM): -1%
- growth inhibition [6, 17]: -4%
- growth inhibition ([6]; at 11.0 µM): -4%
- growth inhibition ([6]; at 33.0 µM): 8%
- growth inhibition [6, 18]: 8%
- growth inhibition ([6]; at 50.0 µM): -2.55%
- growth inhibition ([6]; at 100.0 µM): 10%
- growth inhibition ([7]; at 1.2 µM): -5%
- growth inhibition ([7]; at 3.7 µM): -4%
- growth inhibition ([7]; at 11.0 µM): -4%
- growth inhibition ([7]; at 33.0 µM): 10%
- growth inhibition ([7]; at 100.0 µM): 12%
- growth inhibition [8, 17]: -3%
- growth inhibition [8, 18]: 15%
- growth inhibition ([8]; at 50.0 µM): 12.1%
- growth inhibition ([9]; at 1.2 µM): 1%
- growth inhibition ([9]; at 3.7 µM): 0%
- growth inhibition ([9]; at 11.0 µM): 5%
- growth inhibition ([9]; at 33.0 µM): 11%
- growth inhibition ([9]; at 100.0 µM): 26%
- growth inhibition [10, 17]: -1%
- growth inhibition [10, 18]: -3%
- growth inhibition ([10]; at 50.0 µM): -0.6%
- growth inhibition ([11]; at 1.2 µM): -3%
- growth inhibition ([11]; at 3.7 µM): -3%
- growth inhibition [11, 17]: -2%
- growth inhibition ([11]; at 11.0 µM): -1%
- growth inhibition ([11]; at 33.0 µM): 5%
- growth inhibition [11, 18]: 3%
- growth inhibition ([11]; at 50.0 µM): 8.55%
- growth inhibition ([11]; at 100.0 µM): -2%
- growth inhibition ([12]; at 1.2 µM): -2%
- growth inhibition ([12]; at 3.7 µM): -3%
- growth inhibition ([12]; at 11.0 µM): -5%
- growth inhibition ([12]; at 33.0 µM): 2%
- growth inhibition ([12]; at 100.0 µM): 3%
- growth inhibition ([15]; at 1.2 µM): -1%
- growth inhibition ([15]; at 3.7 µM): -5%
- growth inhibition ([15]; at 11.0 µM): -6%
- growth inhibition ([15]; at 33.0 µM): -2%
- growth inhibition ([15]; at 100.0 µM): 5%
- growth inhibition [14, 17]: -7%
- growth inhibition [14, 18]: 0%
- growth inhibition ([14]; at 50.0 µM): 66.8%
- growth inhibition ([16]; at 1.2 µM): -6%
- growth inhibition ([16]; at 3.7 µM): -7%
- growth inhibition ([16]; at 11.0 µM): -10%
- growth inhibition ([16]; at 33.0 µM): -2%
- growth inhibition ([16]; at 100.0 µM): 9%
